Among the data in PubChem BioAssay are z-score and composite z-score values, retold here.

The source made the active and inactive calls. Unless noted, how the calls were made is not given here.

The nature of assay [1]: HepG2 liver cancer cell viability effects, profiling panel, resazurin fluorescence, 24 h, PK04 Diversity Set (AID 1172). Further: test concentration not given here. The conditions noted are these: higher = more signal. In general terms: Resazurin is reduced to fluorescent resorufin, in cell work by metabolically active cells.
A short description of assay [2]: basal S. cerevisiae growth modulation, no modifier, primary screen, OD600, strain BY4716, 24 h, basal condition (AID 1173). The conditions noted are these: OD600, 24 h, higher = more signal, called active from +8 up or from −8 down.
A short description of assay [3]: MM1S myeloma cell viability, profiling panel, resazurin fluorescence, basal, 24 h, PK04 Diversity Set (AID 1174).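 Further: MM1S multiple myeloma cell line; test concentration not given here.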 The note with it: higher = more signal, called active from +8 up or from −8 down.
For assay [4], the target named is Dihydroorotate dehydrogenase (quinone), mitochondrial (Plasmodium falciparum (isolate 3D7)) (UniProt Q08210). The assay is described as follows: PfDHODH enzyme inhibitors, primary screen, biochemical, C-terminal His tag, absorbance 600 nm (AID 1175).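 Further: recombinant parasite enzyme with a five histidine tag at its C terminus; test concentration not given here.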 The conditions noted are these: DCIP absorbance 600 nm, higher = more signal, called active from +8 up or from −8 down.
Dihydroorotate dehydrogenase (quinone), mitochondrial (Plasmodium falciparum (isolate 3D7)), sequence (Q08210 whole entry, looked up): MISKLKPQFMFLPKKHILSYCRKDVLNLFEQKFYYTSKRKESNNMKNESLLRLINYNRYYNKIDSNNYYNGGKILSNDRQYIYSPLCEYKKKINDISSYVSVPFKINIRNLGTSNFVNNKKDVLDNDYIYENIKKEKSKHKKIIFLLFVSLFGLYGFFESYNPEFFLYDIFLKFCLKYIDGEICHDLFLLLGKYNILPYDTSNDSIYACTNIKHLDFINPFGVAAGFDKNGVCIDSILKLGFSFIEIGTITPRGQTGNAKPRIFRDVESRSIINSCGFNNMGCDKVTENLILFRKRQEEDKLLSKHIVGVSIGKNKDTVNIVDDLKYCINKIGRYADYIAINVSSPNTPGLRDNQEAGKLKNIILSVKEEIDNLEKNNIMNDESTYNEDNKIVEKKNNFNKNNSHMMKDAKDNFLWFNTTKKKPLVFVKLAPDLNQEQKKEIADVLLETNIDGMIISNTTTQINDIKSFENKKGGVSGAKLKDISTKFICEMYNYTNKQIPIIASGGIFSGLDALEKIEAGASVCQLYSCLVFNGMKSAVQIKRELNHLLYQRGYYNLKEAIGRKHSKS

Assay [5] in a line: P. aeruginosa biofilm formation inhibitors, primary screen, strain PAO1, LB-PBS medium, absorbance 600 nm (AID 1176). Further: test concentration not given here. The conditions noted are these: P. aeruginosa PAO1 growth/biofilm, A600, 12 h; higher = more signal.
A short description of assay [6]: S. cerevisiae RM11-1a growth modifiers, primary screen, strain RM11-1a, OD600, basal, 24 h (AID 1177).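 Further: cultures grown under basal conditions with no added stressor; test concentration not given here.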 The conditions noted are these: OD600, 24 h, higher = more signal, called active from +8 up or from −8 down.
The nature of assay [7]: E. coli acrAB mutant growth effects, primary screen, E. coli filamentation inducers, strain DRC39, OD650, 24 h (AID 1178).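 Further: growth measured as culture turbidity by optical density at 650 nm; test concentration not given here.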 The note with it: higher = more signal, called active from +8 up or from −8 down.
Assay [8] in a line: E. coli acrAB mutant growth effects, primary screen, E. coli filamentation inducers, strain DRC39, OD650, 48 h (AID 1179).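 Further: screen aims at cell division blockers that make cells filament.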 The conditions noted are these: E. coli DRC39 delta-acrAB growth, higher = more signal, called active from +8 up or from −8 down.
Assay [9] in a line: RPMI8226 myeloma cell viability, profiling panel, resazurin fluorescence, basal, 24 h, PK04 Diversity Set (AID 1180).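 Further: RPMI8826 multiple myeloma cell line at 5000 cells per well; test concentration not given here.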 The conditions noted are these: higher = more signal.
Assay [10] deals with E3 ubiquitin-protein ligase XIAP (Homo sapiens) (UniProt P98170). The assay is described as follows: XIAP binders, primary screen, biophysical, small-molecule microarray, fluorescence 635 nm (AID 1181).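 Further: score merges 667 nm emission and signal to noise over triplicate slides.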 The note with it: small-molecule microarray binding, higher = more signal.
E3 ubiquitin-protein ligase XIAP (Homo sapiens), sequence (P98170 whole entry, looked up): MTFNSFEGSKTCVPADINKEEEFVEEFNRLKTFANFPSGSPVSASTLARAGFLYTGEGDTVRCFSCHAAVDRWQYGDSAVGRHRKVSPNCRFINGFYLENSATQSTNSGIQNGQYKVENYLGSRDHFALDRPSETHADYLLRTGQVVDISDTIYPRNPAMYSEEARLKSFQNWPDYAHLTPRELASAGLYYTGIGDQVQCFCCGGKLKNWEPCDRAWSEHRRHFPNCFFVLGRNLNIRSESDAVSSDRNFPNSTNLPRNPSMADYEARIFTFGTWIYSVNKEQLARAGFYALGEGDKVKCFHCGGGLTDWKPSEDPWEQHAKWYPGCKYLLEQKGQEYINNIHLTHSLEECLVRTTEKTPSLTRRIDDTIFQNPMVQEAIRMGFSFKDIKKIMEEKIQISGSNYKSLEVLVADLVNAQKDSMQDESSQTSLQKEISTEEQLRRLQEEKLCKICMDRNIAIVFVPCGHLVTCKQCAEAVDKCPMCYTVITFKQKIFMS

For `CN1C(=O)C2C=CC(C(O)c3ccccn3)N(Nc3ccccc3)C2C1=O` (stereo not given), the z-score was -1.03 in [1]; 0.727 (inactive) in [2]; -0.467 (inactive) in assay [3]; 1.28 (inactive) in [5]; 1.57 (inactive) in assay [6]; -0.206 (inactive) in assay [7]. The z-score was -0.387 (inactive) in [8] and -0.878 in assay [9]. For the same molecule, the composite z-score in [4] was 1.42 (inactive); in assay [10], 0.742.

Take `COCCOC(=O)N1C(=O)[C@@]2(c3cc(C#CCNC(N)=O)ccc31)[C@H](C(=O)N1CCc3cc(OC)c(OC)cc3C1)[C@H]1C(=O)O[C@H](c3ccccc3)[C@H](c3ccccc3)N1[C@@H]2c1ccc(OCCO)cc1`: the z-score in assay [1] was 0.631; in assay [2] it was 2.28 (inactive); in [3] it was 0.761 (inactive); in assay [5], 1.92 (inactive); in assay [6] it was 2.97 (inactive); in [7], 0.987 (inactive). Further, the z-score in [8] was 0.781 (inactive); in assay [9] it was 0.856. Moreover, the figures for the composite z-score in [4] and in assay [10] were -0.232 (inactive) and 0.122, respectively.

On to `COC(=O)c1ccc(OC)c(/C=C\CC(OC(C)=O)c2ccccc2)c1` (stereo not given), for which the z-score in assay [1] was 0.0209; in assay [2], -1.17 (inactive); in [3], -0.345 (inactive); in assay [5], -0.351 (inactive); in [6] it was -0.639 (inactive); in assay [7], 0.0847 (inactive). Also, the values for the z-score in assay [8] and in assay [9] were -0.396 (inactive) and -1.1, respectively. Moreover, the composite z-score in [4] was -3.79 (inactive); in [10], 0.0131.

Turning to `C=CC[C@]1(C(=O)N2CCOCC2)N=C(c2ccc(OCCCO)cc2)O[C@H]1c1ccccc1`, the z-score is 0.318 in [1]; -1.4 (inactive) in [2]; -0.0524 (inactive) in [3]; 1.17 (inactive) in assay [5]; -0.594 (inactive) in assay [6]; 0.14 (inactive) in [7]. Further, the z-score is 0.122 (inactive) in assay [8] and 0.335 in assay [9]. Besides, the composite z-score was 0.373 (inactive) in assay [4] and -0.031 in [10].

For the molecule `CCCCCCCCCCC(O)C1C=CC2C(=O)N(Cc3ccccc3)C(=O)C2N1n1cnnc1` (stereo not given), the z-score is -1.17 in [1]; -0.472 (inactive) in [2]; -1.39 (inactive) in [3]; -0.541 (inactive) in assay [5]; -0.623 (inactive) in [6]; -0.845 (inactive) in assay [7]. Also, the z-score in [8] was -0.592 (inactive); in assay [9], -1.15. Also, the composite z-score was -1.2 (inactive) in [4] and -0.0085 in assay [10].

With `CCOC(=O)C1=C[C@@H](CC)N(S(=O)(=O)c2ccc(C)cc2)[C@H]1c1ccccc1`, the z-score in assay [1] is -0.203; in [2], 1.21 (inactive); in assay [3], -0.666 (inactive); in assay [5], 0.325 (inactive); in [6], 0.501 (inactive); in assay [7], -0.823 (inactive). Further, the z-score is -0.604 (inactive) in assay [8] and -1.05 in [9]. For the same molecule, the figures for the composite z-score in assay [4] and in assay [10] were -0.157 (inactive) and 0.289, respectively.

For `O=C1O[C@H](c2ccccc2)[C@H](c2ccccc2)N2[C@H]1[C@@H](C(=O)O)[C@]1(C(=O)Nc3ccc(C#CC4(O)CCCCCC4)cc31)[C@H]2c1ccc(OCCO)cc1`, the z-score in assay [1] was 0.246; in [2] it was -0.495 (inactive); in assay [3], -0.249 (inactive); in [5], 1.07 (inactive); in assay [6], 2.12 (inactive); in assay [7] it was -0.184 (inactive). Moreover, the values for the z-score in [8] and in [9] were -0.151 (inactive) and -0.317, respectively. Further, the composite z-score was -4.61 (inactive) in assay [4] and -0.0181 in assay [10].

With `CN1CCC(CCCO)=CC1c1ccc(CN2CCCC2)cc1` (stereo not given), the z-score in assay [1] is 0.106; in [2] it was -1.33 (inactive); in assay [3], -0.202 (inactive); in assay [5] it was 0.661 (inactive); in [6], -0.0607 (inactive); in assay [7] it was 0.0543 (inactive). Further, the z-score was 0.201 (inactive) in assay [8] and -0.304 in assay [9]. In addition, the composite z-score is -0.27 (inactive) in assay [4] and 0.194 in [10].

Regarding `O=C1c2ccccc2[C@@]2(Cc3ccccc3N(Cc3ccccc3)C2=O)[C@H](c2ccc(CO)cc2)N1C1CCCCC1`, the z-score is 0.281 in assay [1]; 1.61 (inactive) in assay [2]; -0.242 (inactive) in assay [3]; 0.407 (inactive) in [5]; 1.57 (inactive) in [6]; 0.281 (inactive) in assay [7]. In addition, the z-score in assay [8] is 0.256 (inactive); in assay [9], -0.0776. In addition, the composite z-score was -11.6 (active) in assay [4] and -0.239 in assay [10].

Regarding `CC(C)C(=C=CC[C@H](O)c1ccccc1OCCO)C[C@H](O)c1ccccn1`, the z-score was 0.644 in assay [1]; -0.669 (inactive) in [2]; 0.34 (inactive) in assay [3]; 0.4 (inactive) in [5]; 0.398 (inactive) in assay [6]; 0.762 (inactive) in [7]. Moreover, the results for the z-score in assay [8] and in assay [9] were 0.577 (inactive) and 0.285, respectively. Besides, the composite z-score in assay [4] is -3.95 (inactive); in [10], -0.226.

With `Cc1ccc([C@H]2C(C(=O)O)=C[C@@H](C)N2S(=O)(=O)c2ccc(C)cc2)cc1`, the z-score in assay [1] was -0.534; in assay [2], -0.704 (inactive); in [3], -0.612 (inactive); in assay [5] it was -0.0322 (inactive); in [6] it was -0.211 (inactive); in [7], -0.654 (inactive). Further, the z-score is -0.444 (inactive) in assay [8] and -1.52 in [9]. Further, the values for the composite z-score in assay [4] and in [10] were -0.377 (inactive) and 0.254, respectively.

For the molecule `CCCNC(=O)[C@@H]1c2ccccc2C(=O)N(Cc2ccccc2)[C@H]1c1ccc(CO)cc1`, the z-score in [1] was -0.898; in assay [2], 0.215 (inactive); in [3], 0.0254 (inactive); in assay [5] it was 1.27 (inactive); in assay [6], 0.797 (inactive); in [7], -0.229 (inactive). Also, the z-score in assay [8] was -0.969 (inactive); in assay [9] it was 0.477. Also, the composite z-score in [4] is 0.939 (inactive); in assay [10], -0.276.
